Shown are actives, neighbours in structure and some others; about 1.3% of the full set was active somewhere.
TRPML1 blocker – qHTS for Inhibitors of the Human Mucolipin Transient Receptor Potential 1 (TRPML1) | TRPML1-inducible cells, Ca2+ dye fluorescence, FDSS; stronger effect = lower value; inhibition of EC80 agonist-evoked calcium signal | hit rate 0.02% among 390,000 | AID 624415, 2012 | activity change, negative = inhibition, % (test concentration not listed); in the data active = activity change below about -50%; inconclusive = between about -30% and that limit;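 note: stimulus is agonist 54-4 at its EC80 concentration; % is set by controls: 0 for no effect and ±100 for the full control effect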
Target sequence (Q9GZU1 whole entry, looked up): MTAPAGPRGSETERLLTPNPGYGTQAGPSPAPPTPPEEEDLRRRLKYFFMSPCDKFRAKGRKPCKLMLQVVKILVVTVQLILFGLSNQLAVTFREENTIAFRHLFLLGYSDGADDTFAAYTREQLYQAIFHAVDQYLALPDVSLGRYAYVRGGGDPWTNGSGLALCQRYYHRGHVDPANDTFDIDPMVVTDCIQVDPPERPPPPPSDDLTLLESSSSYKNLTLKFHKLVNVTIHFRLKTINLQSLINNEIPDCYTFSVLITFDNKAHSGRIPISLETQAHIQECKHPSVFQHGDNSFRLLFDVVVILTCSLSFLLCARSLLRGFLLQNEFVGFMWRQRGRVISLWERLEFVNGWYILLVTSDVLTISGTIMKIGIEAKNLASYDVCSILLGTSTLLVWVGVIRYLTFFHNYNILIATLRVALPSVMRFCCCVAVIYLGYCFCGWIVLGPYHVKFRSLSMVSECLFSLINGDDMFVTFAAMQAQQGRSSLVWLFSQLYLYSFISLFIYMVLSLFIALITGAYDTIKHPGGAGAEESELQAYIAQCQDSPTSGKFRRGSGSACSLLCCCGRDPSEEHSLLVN
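TRPML1-DL cells, Tet-induced overnight (~16 h, 37 °C) at 1,500 cells/well, were loaded with Ca8 no-wash dye plus quencher for 45-90 min at room temperature. Compounds were pinned during FDSS kinetic reading; agonist 54-4 at EC80 (4 uM final) then added.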
PTAP TSG101 blk – qHTS Assay for Iinhibitors of HIV-1 Budding by Blocking the Interaction of PTAP/TSG101; Tumor susceptibility gene 101 protein (Homo sapiens), Q99816; Fluorescence polarization, FITC-PTAP peptide / Tsg101 binding; Potency, µM (titrated, usually from 115 µM), for the others: at the highest dose activity change, negative = inhibition, actives largely listed as inhibitors; 340,000 tested, under 10 active; AID 493005, 2010; active = well fitted inhibition curve with a large enough effect in the main read-out, with a control signal flat, not every such curve was filed as active; inconclusive = small, poorly fitted or top-dose-only effect, or effect the other way, or a change in a side signal; inactive = no such curve, though single readings can be large or run the other way; note: potency is the fitted concentration of half-maximal effect; % of control where 0% means no effect
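Steps: Tsg101 binding domain dispensed (10 uM final), compounds pinned in DMSO, FITC-labeled PTAP-motif peptide added (50 nM final); after 20 min binding at room temperature, polarization measured.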
TRPML1 ag – qHTS for Agonists of the Human Mucolipin Transient Receptor Potential 1 (TRPML1); hit rate 0.12% among 410,000; activation, % (test concentration not listed); TRPML1-expressing cells, Ca2+ dye fluorescence, FDSS; Mucolipin-1 (Homo sapiens), Q9GZU1; note: 0% is about no effect
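TRPML1-DL cells, Tet-induced overnight (~16 h, 37 degrees C), loaded 45-90 min at room temperature with Ca8 no-wash calcium dye plus quencher. FDSS fluorescence: 10 s baseline, compound pin-transfer, 110 s agonist read, then EC80 54-4 (4uM final) and 110 s antagonist read.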
BRCA1 expr act – qHTS Assay to Identify Small Molecule Activators of BRCA1 Expression; MCF7-BRCA1-FFLuc reporter, luminescence, 48 h; response scale: scaled: vehicle 0%, 10 µM genistein 100%; Potency, µM (top dose mostly 46.1 µM), inactives show at the top dose activation, usual class: activators; hit rate 1.1% among 380,000; AID 624202, 2012; active = well fitted activation curve with a large enough effect; inconclusive = small, poorly fitted or top-dose-only effect; inactive = no such curve, though single readings can be large or run the other way; note: potency is the fitted concentration of half-maximal effect; nearly all actives have a fitted effect of over 80% in size
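Luminescence from a BRCA1-driven firefly luciferase in MCF7 cells was the read-out, taken 15 min after substrate addition following 48 h compound exposure at 37 °C. Data were normalized to a 10 microM genistein control and DMSO vehicle.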
PKM2 activator – qHTS Assay for Activators of Human Muscle isoform 2 Pyruvate Kinase; purified PKM2, Kinase-Glo ATP luminescence, activation; response scale: 0% is enzyme alone, no compound; Potency, µM (series often up to 57.5 µM), for the others: at the top dose activation, usual class: activators; hit rate 0.34% among 260,000; AID 1631, 2009; active = well fitted activation curve with a large enough effect; inconclusive = small, poorly fitted or top-dose-only effect; inactive = no such curve, though single readings can be large or run the other way; note: potency is the fitted concentration of half-maximal effect; % is set by controls: 0 for no effect and ±100 for the full control effect; nearly all actives have a fitted effect of over 55% in size
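ATP formation by purified human PK-M2, quantified via coupled luciferase luminescence after 1 h at room temperature with 0.1 mM ADP and 0.5 mM PEP final.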
IL-2 act – qHTS of IL-2 Activators. hit rate 0.065% among 360,000. AID 652025, 2013. activation, % (series mostly up to about 46 µM). IL-2 activation reporter assay, cell-based qHTS; stimulated with anti-CD3/CD4/CD28 beads; in transgenic mouse T cells; note: 0% is about no effect
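Screening format: compound pinned onto unstimulated transgenic mouse T cells, 60 min incubation, then anti-CD3/anti-CD4/anti-CD28 bead stimulation for 18 hours at 37 degrees C, followed by EGFP and DsRed detection.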
* = called active by the depositor; ? = inconclusive; / = no result given; ! = a repeat was not active; [ ] = remark or other dose. Cut-off read from the data, not from the text of the source, unless noted: active = activation above about 50%; inconclusive = mostly about 30% to 49%; inactive = weaker than that.

SMILES	TRPML1 blocker	PTAP TSG101 blk	TRPML1 ag	BRCA1 expr act	PKM2 activator	IL-2 act
CCN(CC)CCCNC(=O)C1CCN(C(=O)c2oc3cc4sc(N(C)C)nc4cc3c2C)CC1	-12.3	-2.2%	-0.4	?	/	-3.1
Cc1cccc(S(=O)(=O)c2cn(C)c3cc(N4CCN(c5ccccc5)CC4)c(F)cc3c2=O)c1	1.0	/	2.1	/	/	/
CN(C)c1ccc(C2C=Cc3ccccc32)c2ccccc12 (stereo not given)	/	/	-0.9	-40.5%	/	/
Cc1cccc2c1-c1sc(C(=O)N3CCCCC3)cc1CO2	27.0	-2.5%	0.6	6.31µM*	-0.6%	-4.5
COc1ccc(CC(=O)OCC(=O)c2ccc[nH]2)cc1	3.9	-1.5%	0.5	-6.7%	/	-1.7
COC(=O)[C@H](C)NS(=O)(=O)C1CC1	/	/	-0.6	/	/	/
Cc1cc(N(C)C)cc(C)c1/C=C/c1ccnc2ccccc12	/	/	4.5	/	/	/
O=[N+]([O-])c1cc(/C=N/O)ccc1Oc1ccccc1Cl	15.1	1.5%	2.5	7.08µM*	7.8%	-0.6
CCOc1ccc(NC(=S)NC(=O)c2ccco2)cc1	-11.1	-1.3%	-0.2	7.08µM*	2.3%	-1.0
CC(=O)N1CCOc2ccc(S(=O)(=O)N3CCC(C(=O)NCc4ccc(Cl)cc4)CC3)cc21	-10.4	/	-0.9	-2.9%	/	2.5
COc1ccc(C2=CC(=O)CC(C)(C)C2)cc1	5.0	0.5%	-0.6	80.8%	/	-2.7
Cc1cc(C)cc(-n2c3ccc(NC(=O)Cc4cccc5ccccc45)cc3c(=O)n2C)c1	/	/	-0.7	-59.2%	/	-0.6
Cc1ccc(O)c(C(=O)/C=C/c2ccc3c(c2)OCCCO3)c1	-8.2	0.2%	1.3	7.08µM*	-18.4%	-5.2
CC(=O)N(C)c1ccc(NC(=O)c2ccco2)cc1	-10.3	-5.5%	0.0	6.31µM*	-13.9%	1.0
O=C(N/N=C/c1ccccc1F)c1cccc2ccccc12	-9.1	-1.8%	1.7	35.2%	/	-0.2
Cc1ccc(-c2nn(-c3ccc(F)cc3F)c3c2cnc2c(F)cccc23)cc1	14.5	/	2.7	/	/	/
COc1ccccc1C(=O)OCC(=O)Nc1ccc(N2CCCCC2)cc1	/	/	-1.1	10.0%	/	/
C(=C\c1ccccc1)/C=N/N1CCN(Cc2ccccc2)CC1	-16.6	1.9%	3.0	11.2µM*	-1.1%	2.1
Cc1cc(NC(=O)CSc2ccc(-c3ccccc3)nn2)no1	35.2	-1.5%	1.6	12.0%	15.8µM*	-1.4
CCN(CCN1CCCC1)C(=O)c1cc(COc2ccccc2SC)on1	-6.6	-1.4%	0.2	-9.7%	/	0.0
O=C(CSc1ncc(-c2ccc(F)cc2)[nH]1)N1CCCCC1	6.0	-2.2%	-0.6	11.2µM*	7.0%	3.7
CC(C)(C)NCC(=O)N/N=C/c1ccc(OCc2ccccc2)cc1	-10.9	-0.3%	-1.5	10µM*	2.2%	-0.1
Cc1c(C(=O)OCC2CCCO2)[nH]c2c1C(=O)CC(c1ccco1)C2 (stereo not given)	0.9	1.2%	0.3	-51.6%	20µM*	-0.8
CCCOc1ccc(-c2nnc(N)s2)cc1	1.5	-0.5%	0.0	4.47µM*	3.7%	1.4
Cc1cnc(C)cn1	/	/	0.1	-3.2%	/	/
SMILES	TRPML1 blocker	PTAP TSG101 blk	TRPML1 ag	BRCA1 expr act	PKM2 activator	IL-2 act
CCCCOc1ccc(C(=O)NC)cc1	7.8	-12.1%	1.2	48.9%	-0.5%	0.9
CC1(C)CC(=O)C2=C(C1)NC(Nc1nc3ccccc3o1)=NC2c1cccc(O)c1 (stereo not given)	/	/	-0.4	-17.5%	/	/
C(=C\c1ccnc2ccccc12)/c1ccc2c(c1)OCO2	/	/	-0.9	23.6%	/	/
Cc1cc(Cl)c2oc(C(=O)N(C)C3CCOC3)c(C)c2c1 (stereo not given)	-0.3	-8.6%	0.8	2.51µM*	-10.2%[0.46 µM]	-4.3
CC1(c2nnc(-c3cccc(Cl)c3)o2)CC(c2ccc(F)cc2)=NO1 (stereo not given)	-0.8	-2.6%	-0.2	11.2µM*	/	-0.4
COc1cccc(OCc2cc(C3Nc4ccccc4C(=O)N3c3ccccc3)ccc2OC)c1 (stereo not given)	/	/	-0.3	-38.4%	/	/
COc1ccc(C(=O)NC2(C(F)(F)F)C(=O)NC(C)=C2C#N)cc1 (stereo not given)	8.3	/	2.8	8.4%	/	/
Nc1nc(SCc2ccccc2Cl)nc2nc3c(cc12)CCCC3	3.2	/	-0.5	-28.8%	4.6%	-1.8
COc1cc(/C=C2\SC(=O)N(c3cccc(Cl)c3)C2=O)cc([N+](=O)[O-])c1O	8.6	-10.4%	0.6	0.0%	7.94µM*	-3.9
COC(=O)c1ccc(/C(O)=C(\C#N)c2nc3ccccc3s2)cc1	42.4	-1.2%	1.6	5.01µM*	0.3%	-0.1
Nc1nc(SCc2ccc(Cl)cc2Cl)nc2nc3c(cc12)CCCC3	18.8	-6.5%	1.0	-56.1%	-4.3%	82.2*
Cc1ccc(NC(=O)Nc2ccc(Cl)cn2)cc1	7.3	0.4%	1.4	4.47µM*	3.6%	2.6
COc1ccc2cc(C(N)=O)c(=Nc3ccc(C)cc3)oc2c1	19.9	-1.0%	-0.9	?	0.8%	-2.5
COc1ccccc1-c1nnc(NC(=O)CSc2nncn2C)s1	20.4	-4.0%	0.2	10µM*	-3.2%	-2.8
Cc1ccc(-n2ncc3c(SCc4ccccc4)ncnc32)cc1	-11.0	-5.5%	1.9	4.47µM*	-0.6%	-0.2
CN(CCc1ccccn1)C(=O)CCc1nnc(CCCc2ccccc2)o1	-1.5	-3.6%	12.6	12.6µM*	0.0%	-2.3
O=C(CCOc1ccccc1)N1CCN(S(=O)(=O)c2cccs2)CC1	5.8	-2.1%	-0.6	14.3%	12.6µM*	0.3
CCN(CC)c1cc2c(cc1F)c(=O)c(S(=O)(=O)c1ccc(OC)cc1)cn2Cc1ccccc1	29.8	/	2.0	/	/	/
CN(C)C(=O)CNc1ccn2nc(-c3cccc(Cl)c3)cc2n1	/	/	-0.2	5.01µM*	/	0.0
COCCn1c(=N)c(S(=O)(=O)c2ccc(Br)cc2)cc2c(=O)n3ccccc3nc21	-14.5	3.5%	2.9	21.3%	/	-0.1
Cc1ccc(COc2ccc(C)nc2[N+](=O)[O-])cc1	23.4	0.3%	-0.3	4.47µM*	3.2%	-0.1
Cn1c(=O)c2[nH]c(-c3ccccc3)c(O)c2n(C)c1=O	-18.4	-14.6%	27.6	-3.7%	1.41µM*	4.3
Cc1cc2ncc(-c3cccc(Cl)c3)cn2n1	-10.4	0.1%	-0.3	0.0%	-4.1%	0.2
COc1ccc2oc(C(=O)NCCC(C)C)c(C)c2c1	-20.7	0.4%	-0.4	7.08µM*	0.9%	1.0

Source: PubChem
